What was measured:
[1] = molecular target: Tyrosine-protein kinase Fer (Homo sapiens) (UniProt P16591); details: at 10 µM
[2] = molecular target: Tyrosine-protein kinase Fes/Fps (Homo sapiens) (UniProt P07332); details: at 1 µM
[3] = molecular target: Tyrosine-protein kinase Fes/Fps (Homo sapiens) (UniProt P07332); details: at 10 µM
[4] = molecular target: Tyrosine-protein kinase Fgr (Homo sapiens) (UniProt P09769); details: at 1 µM
[5] = molecular target: Tyrosine-protein kinase Fgr (Homo sapiens) (UniProt P09769); details: at 10 µM
[6] = molecular target: Vascular endothelial growth factor receptor 1 (Homo sapiens) (UniProt P17948); details: at 1 µM
[7] = molecular target: Vascular endothelial growth factor receptor 1 (Homo sapiens) (UniProt P17948); details: at 10 µM
[8] = molecular target: Receptor-type tyrosine-protein kinase FLT3 (Homo sapiens) (UniProt P36888); details: at 1 µM
[9] = molecular target: Receptor-type tyrosine-protein kinase FLT3 (Homo sapiens) (UniProt P36888); details: at 10 µM
[10] = molecular target: Vascular endothelial growth factor receptor 3 (Homo sapiens) (UniProt P35916); details: at 1 µM
[11] = molecular target: Vascular endothelial growth factor receptor 3 (Homo sapiens) (UniProt P35916); details: at 10 µM
[12] = molecular target: Macrophage colony-stimulating factor 1 receptor (Homo sapiens) (UniProt P07333); details: at 1 µM
[13] = molecular target: Macrophage colony-stimulating factor 1 receptor (Homo sapiens) (UniProt P07333); details: at 10 µM
[14] = molecular target: Tyrosine-protein kinase Fyn (Homo sapiens) (UniProt P06241); details: at 1 µM
[15] = molecular target: Tyrosine-protein kinase Fyn (Homo sapiens) (UniProt P06241); details: at 10 µM
[16] = molecular target: T1, Mitogen-activated protein kinase kinase kinase kinase 2 (Homo sapiens) (UniProt Q12851); details: at 1 µM
T1 sequence (whole entry): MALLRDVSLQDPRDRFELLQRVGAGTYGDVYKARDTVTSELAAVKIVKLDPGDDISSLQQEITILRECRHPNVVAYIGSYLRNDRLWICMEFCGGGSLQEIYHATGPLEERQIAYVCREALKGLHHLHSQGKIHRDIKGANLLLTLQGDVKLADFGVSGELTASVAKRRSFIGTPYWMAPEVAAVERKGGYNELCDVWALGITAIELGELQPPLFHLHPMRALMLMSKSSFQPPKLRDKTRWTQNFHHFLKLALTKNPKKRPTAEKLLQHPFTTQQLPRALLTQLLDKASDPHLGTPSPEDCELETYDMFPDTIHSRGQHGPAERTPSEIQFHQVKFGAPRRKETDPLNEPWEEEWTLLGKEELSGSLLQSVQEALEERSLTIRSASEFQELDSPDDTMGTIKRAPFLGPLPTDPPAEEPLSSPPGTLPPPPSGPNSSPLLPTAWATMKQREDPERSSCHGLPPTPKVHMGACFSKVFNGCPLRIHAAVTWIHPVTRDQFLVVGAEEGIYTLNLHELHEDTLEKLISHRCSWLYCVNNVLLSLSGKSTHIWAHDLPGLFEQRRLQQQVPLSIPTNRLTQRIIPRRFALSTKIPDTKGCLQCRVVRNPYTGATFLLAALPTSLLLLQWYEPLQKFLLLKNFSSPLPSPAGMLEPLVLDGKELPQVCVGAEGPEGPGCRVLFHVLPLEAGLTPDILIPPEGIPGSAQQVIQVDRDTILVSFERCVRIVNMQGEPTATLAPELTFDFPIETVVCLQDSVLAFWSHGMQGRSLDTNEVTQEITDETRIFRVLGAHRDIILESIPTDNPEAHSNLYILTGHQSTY

[17] = molecular target: T1, Mitogen-activated protein kinase kinase kinase kinase 2 (Homo sapiens); details: at 10 µM
[18] = molecular target: G protein-coupled receptor kinase 5 (Homo sapiens) (UniProt P34947); details: at 10 µM
[19] = molecular target: G protein-coupled receptor kinase 6 (Homo sapiens) (UniProt P43250); details: at 10 µM
[20] = molecular target: T2, Rhodopsin kinase GRK7 (Homo sapiens) (UniProt Q8WTQ7); details: at 1 µM
T2 sequence (whole entry): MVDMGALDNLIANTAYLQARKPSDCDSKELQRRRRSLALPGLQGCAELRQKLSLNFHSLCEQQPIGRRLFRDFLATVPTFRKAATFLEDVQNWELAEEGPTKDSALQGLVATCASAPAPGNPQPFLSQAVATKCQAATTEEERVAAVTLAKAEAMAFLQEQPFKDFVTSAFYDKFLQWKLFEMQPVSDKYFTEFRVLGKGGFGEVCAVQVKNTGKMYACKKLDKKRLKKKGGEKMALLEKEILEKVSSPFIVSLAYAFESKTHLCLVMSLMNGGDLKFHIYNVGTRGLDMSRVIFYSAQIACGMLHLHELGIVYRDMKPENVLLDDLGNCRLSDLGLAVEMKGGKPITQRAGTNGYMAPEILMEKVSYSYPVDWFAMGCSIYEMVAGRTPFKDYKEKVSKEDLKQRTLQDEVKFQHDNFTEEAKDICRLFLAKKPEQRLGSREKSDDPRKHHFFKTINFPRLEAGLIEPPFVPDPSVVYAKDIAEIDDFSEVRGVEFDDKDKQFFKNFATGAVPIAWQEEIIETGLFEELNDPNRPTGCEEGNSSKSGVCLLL

Chain of G protein-coupled receptor kinase 6 (Homo sapiens) (P43250 whole entry, looked up): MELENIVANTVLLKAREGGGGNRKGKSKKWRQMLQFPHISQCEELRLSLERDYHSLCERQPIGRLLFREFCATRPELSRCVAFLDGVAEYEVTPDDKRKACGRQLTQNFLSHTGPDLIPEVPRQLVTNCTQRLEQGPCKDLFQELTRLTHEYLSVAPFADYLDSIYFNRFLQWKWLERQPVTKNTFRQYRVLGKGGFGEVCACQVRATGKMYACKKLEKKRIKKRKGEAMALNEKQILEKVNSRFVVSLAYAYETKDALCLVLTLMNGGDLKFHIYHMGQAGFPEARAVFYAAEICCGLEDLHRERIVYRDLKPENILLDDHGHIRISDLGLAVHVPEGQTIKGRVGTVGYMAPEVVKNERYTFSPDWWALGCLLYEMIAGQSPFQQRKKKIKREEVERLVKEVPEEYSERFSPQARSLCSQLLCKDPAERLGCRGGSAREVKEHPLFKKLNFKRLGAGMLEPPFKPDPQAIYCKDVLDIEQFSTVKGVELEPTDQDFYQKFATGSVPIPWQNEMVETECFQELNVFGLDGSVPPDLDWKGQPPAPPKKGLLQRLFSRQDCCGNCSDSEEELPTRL
Chain of Tyrosine-protein kinase Fgr (Homo sapiens) (P09769 2-529 limits assumed): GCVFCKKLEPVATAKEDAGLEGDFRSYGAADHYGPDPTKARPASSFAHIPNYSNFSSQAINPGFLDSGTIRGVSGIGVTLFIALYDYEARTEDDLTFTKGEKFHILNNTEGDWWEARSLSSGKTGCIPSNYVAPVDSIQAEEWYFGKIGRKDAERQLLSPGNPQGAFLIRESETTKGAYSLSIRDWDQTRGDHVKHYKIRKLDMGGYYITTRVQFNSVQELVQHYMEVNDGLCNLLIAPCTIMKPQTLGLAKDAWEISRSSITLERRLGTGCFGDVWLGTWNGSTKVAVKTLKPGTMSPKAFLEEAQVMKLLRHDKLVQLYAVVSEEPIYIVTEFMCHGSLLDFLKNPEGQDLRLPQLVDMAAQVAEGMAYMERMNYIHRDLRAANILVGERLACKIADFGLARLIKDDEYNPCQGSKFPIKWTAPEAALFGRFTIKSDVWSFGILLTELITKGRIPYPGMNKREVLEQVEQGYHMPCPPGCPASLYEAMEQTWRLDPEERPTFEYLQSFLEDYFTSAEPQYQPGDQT
Chain of Tyrosine-protein kinase Fyn (Homo sapiens) (P06241 2-537 limits assumed): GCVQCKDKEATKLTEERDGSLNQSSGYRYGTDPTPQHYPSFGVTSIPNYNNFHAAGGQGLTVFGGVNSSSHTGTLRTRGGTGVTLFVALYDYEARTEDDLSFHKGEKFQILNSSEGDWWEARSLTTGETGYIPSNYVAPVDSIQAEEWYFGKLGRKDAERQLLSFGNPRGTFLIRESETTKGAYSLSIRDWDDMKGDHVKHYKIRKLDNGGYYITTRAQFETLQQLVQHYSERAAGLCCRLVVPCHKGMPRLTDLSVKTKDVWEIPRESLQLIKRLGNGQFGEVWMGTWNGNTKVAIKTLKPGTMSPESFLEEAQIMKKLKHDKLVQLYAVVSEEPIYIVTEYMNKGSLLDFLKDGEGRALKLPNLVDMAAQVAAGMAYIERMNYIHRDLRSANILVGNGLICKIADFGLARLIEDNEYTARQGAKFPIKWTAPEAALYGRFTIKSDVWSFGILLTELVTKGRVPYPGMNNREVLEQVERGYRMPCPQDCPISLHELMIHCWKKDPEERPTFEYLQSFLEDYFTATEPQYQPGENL
Chain of Macrophage colony-stimulating factor 1 receptor (Homo sapiens) (P07333 whole entry): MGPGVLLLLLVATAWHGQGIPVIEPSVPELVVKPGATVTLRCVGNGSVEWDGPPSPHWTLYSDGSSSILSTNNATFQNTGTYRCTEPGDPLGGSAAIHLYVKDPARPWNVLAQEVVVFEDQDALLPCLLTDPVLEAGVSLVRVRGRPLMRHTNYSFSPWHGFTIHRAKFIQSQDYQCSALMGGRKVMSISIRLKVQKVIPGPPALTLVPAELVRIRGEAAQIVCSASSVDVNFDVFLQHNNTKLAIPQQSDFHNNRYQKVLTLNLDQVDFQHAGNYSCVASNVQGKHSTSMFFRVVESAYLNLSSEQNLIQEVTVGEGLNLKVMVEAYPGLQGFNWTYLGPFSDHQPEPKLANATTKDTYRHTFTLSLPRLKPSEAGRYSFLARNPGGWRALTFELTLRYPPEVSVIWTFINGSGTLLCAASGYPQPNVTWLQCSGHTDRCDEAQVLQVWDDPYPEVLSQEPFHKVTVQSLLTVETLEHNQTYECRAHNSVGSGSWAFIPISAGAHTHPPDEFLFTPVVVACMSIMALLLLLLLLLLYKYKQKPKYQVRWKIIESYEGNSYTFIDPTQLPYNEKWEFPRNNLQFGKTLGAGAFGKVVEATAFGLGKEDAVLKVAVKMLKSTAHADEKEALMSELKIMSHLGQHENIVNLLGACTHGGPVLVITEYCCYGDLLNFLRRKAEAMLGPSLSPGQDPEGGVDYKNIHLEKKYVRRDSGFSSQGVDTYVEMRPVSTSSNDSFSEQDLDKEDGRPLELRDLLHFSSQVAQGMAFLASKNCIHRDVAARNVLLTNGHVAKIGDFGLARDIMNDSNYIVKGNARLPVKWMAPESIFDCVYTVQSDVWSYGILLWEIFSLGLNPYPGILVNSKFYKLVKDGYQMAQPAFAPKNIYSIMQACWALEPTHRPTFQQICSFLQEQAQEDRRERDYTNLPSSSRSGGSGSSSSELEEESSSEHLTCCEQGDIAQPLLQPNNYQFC
Chain of Vascular endothelial growth factor receptor 3 (Homo sapiens) (P35916 whole entry): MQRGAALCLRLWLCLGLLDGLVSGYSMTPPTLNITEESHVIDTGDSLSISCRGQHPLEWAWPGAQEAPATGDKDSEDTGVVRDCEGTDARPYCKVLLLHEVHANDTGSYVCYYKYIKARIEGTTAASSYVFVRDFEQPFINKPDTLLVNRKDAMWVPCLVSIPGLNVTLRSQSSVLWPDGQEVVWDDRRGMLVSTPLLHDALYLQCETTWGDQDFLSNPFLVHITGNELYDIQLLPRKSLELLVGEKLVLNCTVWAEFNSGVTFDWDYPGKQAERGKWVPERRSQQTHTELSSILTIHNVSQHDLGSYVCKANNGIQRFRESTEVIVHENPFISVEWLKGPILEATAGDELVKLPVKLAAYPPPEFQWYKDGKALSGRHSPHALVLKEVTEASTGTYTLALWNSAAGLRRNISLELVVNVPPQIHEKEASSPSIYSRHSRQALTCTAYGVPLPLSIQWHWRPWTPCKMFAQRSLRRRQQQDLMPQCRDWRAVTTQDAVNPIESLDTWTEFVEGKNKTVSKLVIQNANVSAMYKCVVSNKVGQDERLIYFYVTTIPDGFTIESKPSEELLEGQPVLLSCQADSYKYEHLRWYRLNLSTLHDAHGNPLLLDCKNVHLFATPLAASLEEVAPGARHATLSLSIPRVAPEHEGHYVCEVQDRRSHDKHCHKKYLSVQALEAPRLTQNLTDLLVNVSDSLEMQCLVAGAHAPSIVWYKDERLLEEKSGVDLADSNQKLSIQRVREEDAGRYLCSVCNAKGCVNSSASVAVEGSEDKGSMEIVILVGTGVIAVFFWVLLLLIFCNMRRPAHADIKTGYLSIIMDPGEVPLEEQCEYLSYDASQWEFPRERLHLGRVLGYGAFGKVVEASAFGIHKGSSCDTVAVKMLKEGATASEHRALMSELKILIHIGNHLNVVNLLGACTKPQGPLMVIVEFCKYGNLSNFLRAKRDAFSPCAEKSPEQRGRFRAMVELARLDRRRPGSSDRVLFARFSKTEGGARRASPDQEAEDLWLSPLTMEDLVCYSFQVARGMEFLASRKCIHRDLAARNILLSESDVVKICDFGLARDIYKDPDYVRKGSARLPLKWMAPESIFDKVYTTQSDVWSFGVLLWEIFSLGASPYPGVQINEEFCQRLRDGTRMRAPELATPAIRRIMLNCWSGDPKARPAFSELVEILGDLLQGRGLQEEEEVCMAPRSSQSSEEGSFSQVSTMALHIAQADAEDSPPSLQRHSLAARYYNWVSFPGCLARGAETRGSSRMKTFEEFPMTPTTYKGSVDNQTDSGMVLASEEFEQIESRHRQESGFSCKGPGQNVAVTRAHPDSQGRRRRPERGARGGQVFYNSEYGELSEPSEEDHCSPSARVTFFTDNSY
Chain of Receptor-type tyrosine-protein kinase FLT3 (Homo sapiens) (P36888 whole entry): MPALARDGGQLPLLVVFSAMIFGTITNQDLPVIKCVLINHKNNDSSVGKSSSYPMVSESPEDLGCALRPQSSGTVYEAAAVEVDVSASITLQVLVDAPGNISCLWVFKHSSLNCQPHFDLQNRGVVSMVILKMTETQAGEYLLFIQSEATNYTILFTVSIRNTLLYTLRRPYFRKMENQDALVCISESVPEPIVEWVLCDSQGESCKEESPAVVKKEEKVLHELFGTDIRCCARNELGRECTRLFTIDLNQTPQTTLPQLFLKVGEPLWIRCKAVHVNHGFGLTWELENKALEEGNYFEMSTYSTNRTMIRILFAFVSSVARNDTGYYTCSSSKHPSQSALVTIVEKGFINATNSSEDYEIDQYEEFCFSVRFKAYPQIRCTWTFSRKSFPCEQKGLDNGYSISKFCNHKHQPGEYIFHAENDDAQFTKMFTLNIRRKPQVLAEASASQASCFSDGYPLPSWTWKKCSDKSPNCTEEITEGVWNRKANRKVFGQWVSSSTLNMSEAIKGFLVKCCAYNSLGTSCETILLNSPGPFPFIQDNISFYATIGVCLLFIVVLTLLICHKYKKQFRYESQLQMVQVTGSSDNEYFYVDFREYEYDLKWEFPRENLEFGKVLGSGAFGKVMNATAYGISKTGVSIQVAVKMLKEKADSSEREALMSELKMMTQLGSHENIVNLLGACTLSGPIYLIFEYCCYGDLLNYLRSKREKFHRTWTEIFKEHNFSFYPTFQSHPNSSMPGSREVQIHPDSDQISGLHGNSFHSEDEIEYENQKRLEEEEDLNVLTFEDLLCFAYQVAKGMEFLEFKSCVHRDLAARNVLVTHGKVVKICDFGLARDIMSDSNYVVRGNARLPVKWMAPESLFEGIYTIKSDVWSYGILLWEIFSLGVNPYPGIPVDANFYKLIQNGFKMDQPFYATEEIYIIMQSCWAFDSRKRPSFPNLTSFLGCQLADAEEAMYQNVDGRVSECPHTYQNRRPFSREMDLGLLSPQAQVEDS

Structure (SMILES)	residual activity [1] [%]	residual activity [2] [%]	residual activity [3] [%]	residual activity [4] [%]	residual activity [5] [%]	residual activity [6] [%]	residual activity [7] [%]	residual activity [8] [%]	residual activity [9] [%]	residual activity [10] [%]	residual activity [11] [%]	residual activity [12] [%]	residual activity [13] [%]	residual activity [14] [%]	residual activity [15] [%]	residual activity [16] [%]	residual activity [17] [%]	residual activity [18] [%]	residual activity [19] [%]	residual activity [20] [%]
CC(C)n1cnc2c(NCc3ccccc3)nc(NCCCO)nc21	103	94	51	103	103	94	87	89	78	87	68	101	77	93	1	87	75	93	87	94
CC[n+]1c(/C=C/N(C)c2ccccc2)n(-c2ccccc2)c2ccc(-c3nc4ccccc4s3)cc21	59	121	105	98	88	105	83	77	26	89	52	93	71	101	60	103	73	91	93	112
Nc1nc(Nc2ccc(S(N)(=O)=O)cc2)nn1C(=S)Nc1c(F)cccc1F	1	2	1	9	1	0	-1	2	1	0	-1	5	0	6	-1	1	-1	30		
O=C(O)c1ccc2c3c1cccc3c(=O)n1c3ccccc3nc21	5	98	71	97	87	92	81	50	22	74	43	102	75	80	59	38	21	70	91	102
NC(=O)c1ccc2[nH]c(-c3ccc(Oc4ccc(Cl)cc4)cc3)nc2c1	89	97	87	99	90	82	39	65	27	69	22	84	59	78	86	44	10	88	80	89
CC(=O)O/N=C1\C(=C2\C(=O)Nc3cc(Br)ccc32)Nc2ccccc21	92	107	97	10	-1	24	1	3	0	2	1	33	16	1	0	67	23	94	88	106
Nc1n[nH]c2nnc(-c3c(-c4ccccc4)nn4ccccc34)cc12	66	85	86	86	50	71	23	72	22	76	23	67	28	71	52	67	24	99	89	83
Cc1nc2cc3nc(-c4cccs4)cnc3cc2n1C	105	134	88	109	69	40	3	15	1	24	2	52	8	103	69	110	85	77	92	113
COc1cc2ncnc(Nc3ccc(O)c(Br)c3)c2cc1OC	84	95	65	39	6	29	4	49	2	14	2	63	22	49	9	52	18	89	78	75
O=C1c2ccccc2-[n+]2ccc3c([nH]c4ccccc43)c21	90	89	88	92	85	79	67	87	52	76	25	68	58	77	76	75	73	91	90	91
COc1ccc(CNc2nc(N(CCO)CCO)nc3c2ncn3C(C)C)cc1	86	62	23	77	85	88	55	85	74	62	30	91	69	70	90	78	78	93	86	76
Nc1cccc(-c2cc3c(Oc4cccc(O)c4)ncnc3[nH]2)c1	10	13	1	0	2	0	0	22	1	-1	0	3	-1	0	-2	42	8	93	93	92
COc1cc2ncnc(N3CCN(C(=O)Nc4ccc(Oc5ccccc5)cc4)CC3)c2cc1OC	88	98	86	96	97	56	21	37	18	31	7	7	2	84	82	80	69	93	82	80
O=C(Nc1cccc(Nc2cc(Nc3cccc(C(F)(F)F)c3)ncn2)c1)C1CC1	92	113	86	90	81	99	61	108	128	97	61	71	37	92	36	100	70	100	97	102
Oc1ccc(Nc2nc(-c3ccc(Cl)cc3)cs2)cc1	100	106	95	96	93	99	77	70	56	45	21	72	43	87	68	97	60	100	102	103
O=C1NC(=O)c2cc(Nc3ccc(F)cc3)c(Nc3ccc(F)cc3)cc21	86	112	69	89	44	77	66	107	73	84	65	75	54	68	50	81	71	90	81	93
Cn1cc(/C=C2\C(=O)Nc3ccc(S(N)(=O)=O)cc32)c2ccccc21	9	40	15	9	10	22	9	1	-1	11	3	52	12	10	3	7	1	37	89	14
O=C1NC(=O)/C(=C/c2ccc3c(c2)OC(F)(F)O3)S1	86	128	90	105	101	92	85	89	83	98	83	56	72	93	79	106	87	101	87	107
COc1ccc(S(=O)(=O)N(CCO)c2ccccc2CN(C)C/C=C/c2ccc(Cl)cc2)cc1	91	96	89	95	80	100	92	104	62	90	93	78	64	73	37	85	81	87	86	99
COc1cccc(-c2cc(=O)c3ccccc3o2)c1N	101	94	107	97	100	101	92	87	85	95	80	114	88	93	39	91	82	102	96	96
COc1ccc(OC)c2c(=S)c3ccccc3[nH]c12	92	89	103	94	99	90	77	83	73	89	60	84	62	83	90	90	80	97	80	84
O=C1Nc2cc(Br)ccc2/C1=C1/Nc2ccccc2/C1=N\O	45	79	100	1	2	-1	1	1	1	1	1	5	8	1	2	16	25	98	86	94
O=Nc1c(-c2c(O)[nH]c3ccccc23)[nH]c2ccccc12	53	72	30	8	1	1	0	1	0	-1	1	15	8	5	0	13	1	58	80	73
CCOc1cc2ncnc(Nc3cccc(Br)c3)c2cc1OCC	85	112	80	54	10	54	6	101	40	36	4	73	27	26	4	78	39	84	90	94
CCN(CC)CCCCN1c2ccccc2Oc2ccc(Cl)cc21	102	129	88	111	95	115	112	98	74	96	102	124	127	102	108	109	91	97	98	111
Ic1cccc(CSc2nnc(-c3ccncc3)o2)c1	100	88	92	80	81	26	19	30	19	22	15	71	53	71	84	49	35	89	83	88
CCC(=O)Nc1ccc2ncnc(Nc3cccc(Br)c3)c2c1	91	115	78	102	76	86	83	120	107	85	65	94	61	85	67	77	69	93	83	96

Reference: ChEMBL document CHEMBL2218924, “A broad activity screen in support of a chemogenomic map for kinase signalling research and drug discovery” (Biochem J, 2013)
